p97 inhibitor – blocks human p97 ATPase activity; 0.42% of 220,000 active; inhibition, % at 8 µM; recombinant p97 ATPase, Kinase-Glo ATP luminescence, 3 h; in the data active means inhibition above about 15%;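 further: 0% = DMSO vehicle and 100% = wells lacking enzyme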
Insulin prom inh – TRM-6 insulin promoter activity inhibition | AID 1273 | 0.9% of 130,000 active | inhibition, % at 2 µM | TRM-6 cells (human fetal islet line), insulin promoter-eGFP reporter, imaging; reporter expression induced with tamoxifen;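 active means inhibition above the mean plus 3 SD, with well images judged a real hit on visual review, cut at about 60% in these data, passing the limit was not always enough; inconclusive means inhibition over the cutoff but images rejected on review; inactive means inhibition not above the cutoff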
PTEN del growth – PTEN-deleted cell growth suppression. HCT116 PTEN-null viability, CellTiter-Glo, 60 h; hits give low values. 1.2% of 140,000 active. viability, % at 10 µM;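 active means viability at or below a set limit, 4 SD under the median of all tested compounds, cut at about 3.7% in these data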;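 further: PTEN knockout HCT116 line with beta catenin targeted HCT116 as companion control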
ROMK mod – human ROMK K+ channel modulation, primary screen; P48048; Tet-inducible ROMK, thallium flux fluorescence; actives lie on both sides; B-score at 10 µM; 2% of 130,000 active; AID 1918;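 active means signal ratio slope over the read window, or its plate-corrected B-score, at least 3 SD from the plate mean, either direction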;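 further: B-score of the F/F0 ratio slope over 7 to 12 s after thallium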
Target sequence (P48048 whole entry, looked up): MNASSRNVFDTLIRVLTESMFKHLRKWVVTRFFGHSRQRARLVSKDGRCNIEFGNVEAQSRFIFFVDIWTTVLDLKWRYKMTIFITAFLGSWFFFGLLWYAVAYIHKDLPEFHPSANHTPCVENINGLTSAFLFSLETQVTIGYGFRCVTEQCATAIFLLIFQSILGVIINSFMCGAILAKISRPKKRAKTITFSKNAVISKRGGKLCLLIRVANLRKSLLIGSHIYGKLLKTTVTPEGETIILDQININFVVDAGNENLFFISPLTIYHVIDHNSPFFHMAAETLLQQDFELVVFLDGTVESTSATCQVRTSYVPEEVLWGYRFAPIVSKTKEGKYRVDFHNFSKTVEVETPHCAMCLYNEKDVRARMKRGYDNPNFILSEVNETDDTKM
L major viab – Leishmania major promastigote growth inhibition; Leishmania major promastigotes, resazurin fluorescence viability; 9% of 200,000 active; inhibition, % at 10 µM; in the data active means inhibition above about 50%;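 further: promastigotes grown with compound for 44 hours at 28 °C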
HCT116 bCat-KO – beta-catenin-lacking colon tumor cell growth suppression; viability, % at 10 µM; HCT116 beta-catenin knockout viability, CellTiter-Glo, 60 h; hits give low values; 1.5% of 140,000 active;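 active means viability at or under a set limit, the compound median less 4 SD, cut at about 6% in these data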;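 further: 0% = Hyamine 1622 control at 20 µM and 100% = untreated cell control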
Numbers without * were called inactive; ? = inconclusive; . = no result given. Compounds with a hit are over-represented: about 10% of the library has one in this group of screens.

SMILES	p97 inhibitor	Insulin prom inh	PTEN del growth	ROMK mod	L major viab	HCT116 bCat-KO
COc1ccc(-c2cn3c(C)c(C(=O)Nc4ccncc4)sc3n2)cc1	4	.	86	.	100*	85
COc1cc(CNCCCCO)ccc1OCc1ccccc1F	1	11	.	0.062	83*	.
Brc1ccc(CN2CCN(c3ccccn3)CC2)s1	5	64	80	-1.5	-1	74
CCOC(=O)C1=C(C)NC(SCC(N)=O)=C(C#N)C1c1cccs1 (stereo unspecified)	5	34	87	.	2	93
CC(C)NC(=S)N=Nc1c(O)[nH]c2ccc(C(C)C)cc12	4	.	19	.	91*	25
Cc1cc2nc(CCN(Cc3cccnc3)C(=S)Nc3ccccc3)[nH]c2cc1C	5	0	79	.	91*	75
COc1ccc(CN=Cc2[nH]c3ccc(Br)c(Cl)c3c2O)cc1	9	-7	69	.	99*	67
CN(C)C(=O)CSc1nnc(-c2ccc(F)cc2)c2ccccc12	8	.	.	.	.	.
COc1cc(OC)c(NC(=O)CCCn2c(=O)oc3ccccc32)cc1Cl	6	-7	95	0.092	-1	102
Cc1ccc(C(=O)/C=C/C(=O)c2ccc(C)cc2)cc1	6	.	.	-1	101*	.
CC(Nc1c([N+](=O)[O-])c(=O)oc2ccccc12)C(Cl)c1ccccc1 (stereo unspecified)	2	.	90	.	56*	77
COc1cc(SC)ccc1C(=O)Nc1ccc(C)cc1	0	.	.	-0.68	-3	.
C#CCN1C(=O)C(O)(CC(=O)/C=C/C=C/c2ccccc2)c2ccccc21 (stereo unspecified)	3	-73	.	-0.67	-4	.
CC(C)CC(=O)Nc1ccccc1N1CCOCC1	1	23	107	.	-4	106
Cc1nn(C)cc1CN(C)C(=O)CCc1nnc(CCC2CCCCC2)o1	6	.	.	-0.36	-2	.
CC1CCCCN1CC(=O)Nc1sc2c(c1C#N)CCC2 (stereo unspecified)	-4	.	106	.	4	108
CCOc1ccccc1N1CCN(C(=O)CC(C)C)CC1	-1	-25	105	0.18	42	95
COc1cccc(-n2c(=O)n(Cc3ccccc3)c(=O)c3[nH]cnc32)c1C	6	.	.	-0.075	.	.
CCOCCCNS(=O)(=O)c1ccc(NC(=O)c2ccc([N+](=O)[O-])cc2Cl)cc1	3	29	79	-0.42	74*	86
CCn1ncc([N+](=O)[O-])c1C(=O)NC1CCCCC1	0	.	.	0.049	-2	.
Cc1ccc(C(=O)Nc2cccc(-c3nc4ncccc4o3)c2)cc1	2	.	.	.	.	.
CC1=CC(=C(C#N)C#N)c2ccccc2N1C	5	.	.	-0.98	99*	.
CN1C(c2ccc(F)cc2)=CS/C1=C(\C#N)c1nnc2n1-c1ccccc1SC2	11	.	54	.	79*	39
CCN(CC)CCNc1nc2cc(OC)c(OC)cc2c2nc(-c3ccccc3)nn12	-2	-12	1.2*	0.88	100*	1.7*
CCc1nnc(NC(=O)c2ccc(S(=O)(=O)N(CC)Cc3ccccc3)cc2)o1	4	.	12	.	99*	18
SMILES	p97 inhibitor	Insulin prom inh	PTEN del growth	ROMK mod	L major viab	HCT116 bCat-KO
Cc1cc(C)c(C(=O)/C=C/c2ccc3c(c2)OCO3)c(=O)[nH]1	-2	.	.	.	15	.
Cc1ccc(NC(=O)C(Cc2ccccc2)N2C(=O)C3C4CCC(C4)C3C2=O)cc1Cl (stereo unspecified)	4	8	42	1.5	88*	44
Cc1cc(C)c(C)c(N=Nc2nc3ccccc3n2C)c1C	4	0	52	0.53	37	46
Cc1nn(-c2ccccc2)nc1C(=O)Nc1nnc(C(F)(F)F)s1	3	.	.	.	.	.
C=CCC1(NC(C)c2ccccc2)CCCCC1 (stereo unspecified)	2	3	92	-0.45	57*	88
CCOc1ccc(C(C)(C)C)cc1S(=O)(=O)N1CC(C)OC(C)C1 (stereo unspecified)	0	-41	90	.	64*	92
CN(C)CCCOC(=O)c1ccc(Cl)cc1Cl	-7	-36	107	-0.85	93*	98
O=S(=O)(NC1CCCCC1)c1ccc(Cl)s1	-1	-13	101	-0.022	1	98
CCOCCCNC(=O)C(Cc1ccccc1)NC(=O)c1ccco1 (stereo unspecified)	-1	-124	85	-0.27	-5	108
COCc1cc(Sc2ccc(Cl)cc2)nc(C)n1	1	.	.	0.4	-7	.
CCc1ccc(CN(C)C(=O)CCc2nnc(CCc3ccccc3OC)o2)nc1	-2	.	.	-0.035	-8	.
CC(=O)Nc1ccccc1O	11	-32	104	.	14	95
CN1/C(=C/C=C(C#N)C#N)C(C)(C)c2ccccc21	5	45	.	.	0	.
CSCC(C)N1CCC(CO)(CCCc2ccccc2)CC1 (stereo unspecified)	4	.	.	0.39	91*	.
O=C(Nc1nccs1)c1cc(-c2ccco2)nc2ccccc12	8	15	85	0.15	6	95
O=C(NCC1CCCO1)C(c1ccncc1)N(Cc1ccc(F)cc1)C(=O)CN1C(=O)c2ccccc2S1(=O)=O (stereo unspecified)	1	-33	86	0	-10	83
NCC(O)(c1ccc(Cl)cc1)c1ccc(Cl)cc1	5	.	.	-2.8	94*	.
COc1ccc(Oc2coc3c(CN4CCOCC4)c(O)ccc3c2=O)cc1	-3	.	84	2.5	-5	85
CN1CCN(c2ccc(C(=O)c3ccc(Br)cc3)cc2[N+](=O)[O-])CC1	-3	.	.	-0.083	98*	.
CCN1CCN(c2cc(-c3ccccc3)nc3cc(-c4cccc(F)c4)nn23)CC1	-4	67	1.4*	-0.84	68*	1.2*
Cc1ccc(-n2c(C(C)C)nc3oc4ccccc4c(=O)c3c2=O)cc1	0	.	.	.	.	.
O=[N+]([O-])c1ccc(C(=S)N2CCCC2)cc1	2	.	.	-0.027	20	.
O=C(Oc1c(CN2CCOCC2)cc(Cl)c2cccnc12)c1ccc(F)cc1	2	-5	1.9*	-1.5	100*	5.0*
COC(=O)c1[nH]c2cccc(OC)c2c1NC(=O)CCN1CCN(c2cccc(Cl)c2)CC1	-5	-47	21	.	100*	23
CN1CCN(C(=S)Nc2ccccc2Cl)CC1	-1	-13	104	-0.38	-1	100
CCN(CC)c1ccc(/C=N\NC(=O)c2cccc3cc[nH]c23)cc1	6	.	.	-0.77	.	.

From PubChem
